# In ChEMBL document CHEMBL5606460, “ASAP - DENV-2 NS2B-NS3 protease fluorescence single point” (2024):
# The whole screen tested about 2,000 compounds, of which about 110 (5.5%) showed an effect of 50% or more. For the sample, strong results were picked, then their nearest neighbours and some compounds at random.
# Molecular target: Genome polyprotein (dengue virus type 2) (UniProt P29990)
# [1] = Thailand/16681/1984, Concentration 25.0 uM, Number of replicates 1.0
smiles,measurement,setting,value
N#Cc1cccc(-c2nc3c(C(=O)NCc4ccccc4)cc(Cl)cc3[nH]2)c1,inhibition,"Thailand/16681/1984, Concentration 99.5 uM, Number of replicates 2.0, Standard deviation 0.16663009439873022 %",-4.99%
same,inhibition,"Thailand/16681/1984, Concentration 295.6 uM, Number of replicates 2.0, Standard deviation 26.28702583112172 %",8.64%
N#Cc1cccc(-c2nc3c(C(=O)Nc4ccccc4)cc(Cl)cc3[nH]2)c1,inhibition,"Thailand/16681/1984, Concentration 99.5 uM, Number of replicates 2.0, Standard deviation 7.963520922762683 %",14.4%
same,inhibition,"Thailand/16681/1984, Concentration 295.6 uM, Number of replicates 2.0, Standard deviation 58.7613445679075 %",56.6%
CCc1ccc(-c2nc3c(C(=O)Nc4ccc5c(c4)CNC5)cc(Cl)cc3[nH]2)cc1,inhibition,"Thailand/16681/1984, Concentration 99.5 uM, Number of replicates 2.0, Standard deviation 0.07636874080258764 %",91.5%
same,inhibition,"Thailand/16681/1984, Concentration 295.6 uM, Number of replicates 2.0, Standard deviation 0.5542721932424032 %",83.9%
CCn1ncc(-c2ccccc2C(=O)Nc2cnn(C)c2)c1F,inhibition,"Thailand/16681/1984, Concentration 49.5 uM, Number of replicates 2.0, Standard deviation 1.7362397615810676 %",-3.37%
same,inhibition,"Thailand/16681/1984, Concentration 99.01 uM, Number of replicates 2.0, Standard deviation 3.5632406540879202 %",-3.71%
same,inhibition,"Thailand/16681/1984, Concentration 198.0 uM, Number of replicates 2.0, Standard deviation 2.004108271976906 %",-1.89%
COc1c(Cl)cccc1NC(=O)C1CCN(c2ccc(C=O)cc2)CC1,inhibition,[1],13.9%
C[C@H]1CCC[C@H](C)N1CCNC(=O)C1CCN(c2ccc(C=O)cc2)CC1,inhibition,[1],12.4%
CNC(=O)c1cn(C[C@H]2CCCN2C(=O)c2cccc3ncsc23)nn1,inhibition,"Thailand/16681/1984, Concentration 49.5 uM, Number of replicates 2.0, Standard deviation 0.1358580059513503 %",0.293%
same,inhibition,"Thailand/16681/1984, Concentration 99.01 uM, Number of replicates 2.0, Standard deviation 0.18464096005398162 %",0.707%
same,inhibition,"Thailand/16681/1984, Concentration 198.0 uM, Number of replicates 2.0, Standard deviation 0.18359188284769695 %",0.879%
O=Cc1ccc(N2CCC(C(=O)NCc3ccc(Br)s3)CC2)cc1,inhibition,[1],12.4%
O=C(Nc1ccc2c(c1)CNC2)c1cc(Cl)cc(C(F)(F)F)n1,inhibition,"Thailand/16681/1984, Concentration 99.5 uM, Number of replicates 2.0, Standard deviation 0.07984298981903766 %",98%
same,inhibition,"Thailand/16681/1984, Concentration 295.6 uM, Number of replicates 2.0, Standard deviation 0.03008678069059277 %",99.8%
N#Cc1cccc(NC(=O)c2cccc(OCc3c(Cl)cccc3Cl)c2)c1,inhibition,"Thailand/16681/1984, Concentration 49.5 uM, Number of replicates 2.0, Standard deviation 0.9750482899240065 %",1.9%
same,inhibition,"Thailand/16681/1984, Concentration 99.01 uM, Number of replicates 2.0, Standard deviation 10.511808397875392 %",16.1%
same,inhibition,"Thailand/16681/1984, Concentration 198.0 uM, Number of replicates 2.0, Standard deviation 5.918696266313343 %",7%
N#Cc1cccc(-c2nc3c(C(=O)NCc4ccccn4)cc(Cl)cc3[nH]2)c1,inhibition,"Thailand/16681/1984, Concentration 99.5 uM, Number of replicates 2.0, Standard deviation 0.024300186977441064 %",-1.93%
same,inhibition,"Thailand/16681/1984, Concentration 295.6 uM, Number of replicates 2.0, Standard deviation 0.2349015826654049 %",5.47%
N#Cc1cccc(-c2nc3c(C(=O)Nc4ccc5c(c4)CNC5)cc(Cl)cc3[nH]2)c1,inhibition,"Thailand/16681/1984, Concentration 99.5 uM, Number of replicates 2.0, Standard deviation 0.0717454001083366 %",96.4%
same,inhibition,"Thailand/16681/1984, Concentration 295.6 uM, Number of replicates 2.0, Standard deviation 0.16315483385791593 %",93.6%
Cn1ncc2c(C(=O)Nc3ccc4c(c3)CNC4)cc(-c3cccnc3)nc21,inhibition,"Thailand/16681/1984, Concentration 99.5 uM, Number of replicates 2.0, Standard deviation 0.6966055883154065 %",-0.716%
same,inhibition,"Thailand/16681/1984, Concentration 295.6 uM, Number of replicates 2.0, Standard deviation 0.8690208118243027 %",16.8%
Cc1cnccc1NC(=O)c1cccc(C(F)(F)F)n1,inhibition,"Thailand/16681/1984, Concentration 49.5 uM, Number of replicates 2.0, Standard deviation 0.6191824281934856 %",0.024%
same,inhibition,"Thailand/16681/1984, Concentration 99.01 uM, Number of replicates 2.0, Standard deviation 1.7542746720133946 %",-0.908%
same,inhibition,"Thailand/16681/1984, Concentration 198.0 uM, Number of replicates 2.0, Standard deviation 1.379232208237382 %",-0.988%
CCCOc1ccc(NC(=O)C2CCN(c3ccc(C=O)cc3)CC2)cc1,inhibition,[1],0.636%
O=Cc1ccc(N2CCC(C(=O)N3CCN(C(c4ccc(F)cc4)c4ccc(F)cc4)CC3)CC2)cc1,inhibition,[1],1.35%
COc1cccc(Cn2ncc(C3CCNCC3)c2C)n1,inhibition,"Thailand/16681/1984, Concentration 49.5 uM, Number of replicates 2.0, Standard deviation 0.6865140838852157 %",-2.28%
same,inhibition,"Thailand/16681/1984, Concentration 99.01 uM, Number of replicates 2.0, Standard deviation 1.8857815426916016 %",-0.708%
same,inhibition,"Thailand/16681/1984, Concentration 198.0 uM, Number of replicates 2.0, Standard deviation 1.685903611817113 %",-0.083%
O=Cc1ccc(N2CCC(C(=O)NCCCn3nccc3C3CC3)CC2)cc1,inhibition,[1],15.6%
O=Cc1ccc(N2CCC(C(=O)Nc3cc(C(F)(F)F)ccn3)CC2)cc1,inhibition,[1],10.8%
Cc1cc(CO)c2cccc(NC(=O)c3nc(-c4ccccc4)oc3C(F)(F)F)c2n1,inhibition,"Thailand/16681/1984, Concentration 49.95 uM, Number of replicates 2.0, Standard deviation 3.021297847027803 %",28.1%
same,inhibition,"Thailand/16681/1984, Concentration 99.9 uM, Number of replicates 2.0, Standard deviation 2.6625533133971393 %",43.6%
Cc1cc(CO)c2cccc(Cc3cccc(NC(=O)c4nc(C5CCNCC5)oc4C)c3)c2n1,inhibition,"Thailand/16681/1984, Concentration 49.95 uM, Number of replicates 2.0, Standard deviation 2.427412589513284 %",-2.68%
same,inhibition,"Thailand/16681/1984, Concentration 99.9 uM, Number of replicates 2.0, Standard deviation 2.040383474434353 %",-3.1%
CNc1ccccc1C(=O)Nc1ccccc1Cc1cccc2c(CO)cc(C)nc12,inhibition,"Thailand/16681/1984, Concentration 49.95 uM, Number of replicates 2.0, Standard deviation 0.9187611737377075 %",-6.32%
same,inhibition,"Thailand/16681/1984, Concentration 99.9 uM, Number of replicates 2.0, Standard deviation 0.9402243720481833 %",-7.75%
Cc1cc(CO)c2cccc(Cc3ccccc3NC(=O)c3nc(C4CCNCC4)oc3C)c2n1,inhibition,"Thailand/16681/1984, Concentration 49.95 uM, Number of replicates 2.0, Standard deviation 1.1742415452444355 %",3.36%
same,inhibition,"Thailand/16681/1984, Concentration 99.9 uM, Number of replicates 2.0, Standard deviation 2.967451033370285 %",69.9%
